# Test results taken from article PMC7862700, “An all-to-all approach to the identification of sequence-specific readers for epigenetic DNA modifications on cytosine”.
# How the values were obtained:
# Assay in all cases: DAPPL (digital affinity profiling via proximity ligation, sequencing); 10 mM Tris-HCl pH 7.5, 50 mM NaCl, 1 mM DTT, 4% glycerol, room temperature, 30 min; GST-TFs on glutathione beads, 16-mer random dsDNA library, 0.1% formaldehyde crosslink after washing; high values mean tight binding
# FLI1 = target: T1, FLI1 (Homo sapiens, UniProt Q01543 1-452); conditions: protein: recombinant; tags: N-terminal GST; dsDNA, one strand shown
# T1 sequence: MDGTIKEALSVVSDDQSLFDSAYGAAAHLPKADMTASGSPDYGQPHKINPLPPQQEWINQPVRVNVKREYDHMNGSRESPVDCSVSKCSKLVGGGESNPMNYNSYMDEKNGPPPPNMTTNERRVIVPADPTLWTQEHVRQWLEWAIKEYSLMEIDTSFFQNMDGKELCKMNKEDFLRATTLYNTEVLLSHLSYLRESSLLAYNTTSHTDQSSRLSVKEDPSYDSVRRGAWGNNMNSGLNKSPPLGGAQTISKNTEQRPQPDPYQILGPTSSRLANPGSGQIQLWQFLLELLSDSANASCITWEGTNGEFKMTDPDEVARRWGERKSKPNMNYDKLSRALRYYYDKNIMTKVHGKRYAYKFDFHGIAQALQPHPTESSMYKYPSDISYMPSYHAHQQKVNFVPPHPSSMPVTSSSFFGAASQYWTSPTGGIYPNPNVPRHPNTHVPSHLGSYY
# Procedure, shortened: (§1)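 In yeast, human transcription factors were expressed with a GST fusion, then pulled down on glutathione beads and given DNA barcodes. Pooled with a tag-only sample, they were exposed to 200 nmole of a 16-mer random double-stranded DNA library (Tris/NaCl/DTT/glycerol buffer, room temperature, 30 min), washed, crosslinked with 0.1% formaldehyde, proximity-ligated using BsaI/T4 ligase for 1 h at 37 °C, PCR-amplified and read on an Illumina NextSeq500. Each hexamer's frequency of reads for a factor, divided by the matching frequency for the tag-only sample, gives the binding signal.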
# ELK1 = target: T2, ELK1 (Homo sapiens, UniProt P19419 1-428); conditions: protein: recombinant; tags: N-terminal GST; dsDNA, one strand shown
# T2 sequence: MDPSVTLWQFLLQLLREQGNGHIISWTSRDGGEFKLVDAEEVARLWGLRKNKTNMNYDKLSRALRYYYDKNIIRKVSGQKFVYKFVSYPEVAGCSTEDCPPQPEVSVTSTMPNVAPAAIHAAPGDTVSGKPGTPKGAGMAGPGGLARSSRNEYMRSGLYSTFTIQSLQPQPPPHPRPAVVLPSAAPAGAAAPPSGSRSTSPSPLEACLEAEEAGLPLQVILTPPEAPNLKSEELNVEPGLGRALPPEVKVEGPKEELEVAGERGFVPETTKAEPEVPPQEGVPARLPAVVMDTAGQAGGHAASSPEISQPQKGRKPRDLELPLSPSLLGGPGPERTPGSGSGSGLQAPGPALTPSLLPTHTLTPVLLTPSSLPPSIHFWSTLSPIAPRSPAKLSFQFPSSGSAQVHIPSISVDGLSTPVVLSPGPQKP
# Procedure, shortened: as §1
# GABPA = target: T3, GABPA (Homo sapiens, UniProt Q06546 1-454); conditions: protein: recombinant; tags: N-terminal GST; dsDNA, one strand shown
# T3 sequence: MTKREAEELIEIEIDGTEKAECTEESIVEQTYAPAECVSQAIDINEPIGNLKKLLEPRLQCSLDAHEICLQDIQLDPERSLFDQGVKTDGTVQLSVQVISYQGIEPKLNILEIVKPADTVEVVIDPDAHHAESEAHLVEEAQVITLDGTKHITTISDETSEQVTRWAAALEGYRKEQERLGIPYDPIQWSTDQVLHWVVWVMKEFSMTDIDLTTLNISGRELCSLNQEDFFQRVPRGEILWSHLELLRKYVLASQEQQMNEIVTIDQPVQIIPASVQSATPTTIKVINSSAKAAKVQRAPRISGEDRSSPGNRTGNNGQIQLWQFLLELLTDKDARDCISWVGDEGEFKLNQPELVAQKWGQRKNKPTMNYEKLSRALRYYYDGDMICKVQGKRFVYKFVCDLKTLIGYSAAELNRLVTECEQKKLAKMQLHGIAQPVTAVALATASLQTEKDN
# Procedure, shortened: as §1
# ERG = target: T4, ERG (Homo sapiens, UniProt P11308 1-479); conditions: protein: recombinant; tags: N-terminal GST; dsDNA, one strand shown
# T4 sequence: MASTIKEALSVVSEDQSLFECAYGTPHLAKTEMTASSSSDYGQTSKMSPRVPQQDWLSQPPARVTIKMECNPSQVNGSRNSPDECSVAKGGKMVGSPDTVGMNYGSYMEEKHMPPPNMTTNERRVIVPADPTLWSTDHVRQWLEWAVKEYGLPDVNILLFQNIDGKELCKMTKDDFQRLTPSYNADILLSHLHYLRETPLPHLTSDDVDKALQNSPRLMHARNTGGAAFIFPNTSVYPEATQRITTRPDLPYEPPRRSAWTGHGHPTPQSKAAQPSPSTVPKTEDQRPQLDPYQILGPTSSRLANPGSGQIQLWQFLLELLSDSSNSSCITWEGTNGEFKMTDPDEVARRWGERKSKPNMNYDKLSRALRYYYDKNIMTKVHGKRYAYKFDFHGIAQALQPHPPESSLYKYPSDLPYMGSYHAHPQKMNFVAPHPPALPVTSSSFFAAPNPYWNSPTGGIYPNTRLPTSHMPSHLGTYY
# Procedure, shortened: as §1
# ELF1 = ELF1 (Homo sapiens, UniProt P32519 1-619); conditions: protein: recombinant; tags: N-terminal GST; dsDNA, one strand shown
# Procedure, shortened: as §1
# EHF = target: T5, EHF (Homo sapiens, UniProt Q9NZC4 1-300); conditions: protein: recombinant; tags: N-terminal GST; dsDNA, one strand shown
# T5 sequence: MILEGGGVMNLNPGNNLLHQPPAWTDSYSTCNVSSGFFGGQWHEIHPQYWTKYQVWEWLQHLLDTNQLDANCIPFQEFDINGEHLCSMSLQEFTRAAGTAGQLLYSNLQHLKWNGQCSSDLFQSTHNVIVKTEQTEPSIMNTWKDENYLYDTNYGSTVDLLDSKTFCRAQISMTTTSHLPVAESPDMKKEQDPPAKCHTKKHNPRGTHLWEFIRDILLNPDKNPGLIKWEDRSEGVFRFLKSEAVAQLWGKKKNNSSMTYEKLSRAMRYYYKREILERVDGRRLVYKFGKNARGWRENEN
# Procedure, shortened: as §1
# SPI1 = SPI1 (Homo sapiens, UniProt P17947 1-270); conditions: protein: recombinant; tags: N-terminal GST; dsDNA, one strand shown
# Procedure, shortened: as §1
# SPIB = SPIB (Homo sapiens, UniProt Q01892 1-262); conditions: protein: recombinant; tags: N-terminal GST; dsDNA, one strand shown
# Procedure, shortened: as §1
# ELK3 = target: T6, ELK3 (Homo sapiens, UniProt P41970 1-407); conditions: protein: recombinant; tags: N-terminal GST; dsDNA, one strand shown
# T6 sequence: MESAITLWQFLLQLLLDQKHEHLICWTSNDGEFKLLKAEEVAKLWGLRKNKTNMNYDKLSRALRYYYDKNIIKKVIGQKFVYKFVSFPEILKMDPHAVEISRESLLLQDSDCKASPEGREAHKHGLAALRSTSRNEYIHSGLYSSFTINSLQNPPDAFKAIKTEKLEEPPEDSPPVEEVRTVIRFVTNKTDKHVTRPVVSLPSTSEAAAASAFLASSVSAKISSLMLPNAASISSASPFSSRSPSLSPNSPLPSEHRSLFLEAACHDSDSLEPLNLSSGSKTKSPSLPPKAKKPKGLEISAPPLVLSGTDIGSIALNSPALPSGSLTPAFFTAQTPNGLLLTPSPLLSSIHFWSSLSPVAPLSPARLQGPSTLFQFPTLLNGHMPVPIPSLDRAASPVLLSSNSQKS
# Procedure, shortened: as §1
# FEV = target: T7, FEV (Homo sapiens, UniProt Q99581 1-238); conditions: protein: recombinant; tags: N-terminal GST; dsDNA, one strand shown
# T7 sequence: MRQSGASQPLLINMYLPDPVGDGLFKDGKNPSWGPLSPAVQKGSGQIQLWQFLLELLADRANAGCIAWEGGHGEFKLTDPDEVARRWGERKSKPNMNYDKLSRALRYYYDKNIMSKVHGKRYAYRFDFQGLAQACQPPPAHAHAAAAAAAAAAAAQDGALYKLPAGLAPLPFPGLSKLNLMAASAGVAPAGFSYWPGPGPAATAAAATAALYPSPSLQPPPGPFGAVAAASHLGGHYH
# Procedure, shortened: as §1
# ETV5 = ETV5 (Homo sapiens, UniProt P41161 1-510); conditions: protein: recombinant; tags: N-terminal GST; dsDNA, one strand shown
# Procedure, shortened: as §1
# HSF1 = HSF1 (Homo sapiens, UniProt Q00613 1-529); conditions: protein: recombinant; tags: N-terminal GST; chain copies: 3; dsDNA, one strand shown
# Procedure, shortened: as §1
# SPIC = target: T8, SPIC (Homo sapiens, UniProt Q8N5J4 1-248); conditions: protein: recombinant; tags: N-terminal GST; dsDNA, one strand shown
# T8 sequence: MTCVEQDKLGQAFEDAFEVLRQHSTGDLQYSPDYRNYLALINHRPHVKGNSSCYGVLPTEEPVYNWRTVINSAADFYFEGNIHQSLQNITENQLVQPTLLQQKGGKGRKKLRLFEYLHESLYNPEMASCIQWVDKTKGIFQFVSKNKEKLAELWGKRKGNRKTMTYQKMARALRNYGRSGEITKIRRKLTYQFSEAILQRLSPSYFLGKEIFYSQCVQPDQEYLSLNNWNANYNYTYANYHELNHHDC
# Procedure, shortened: as §1
# ELF4 = ELF4 (Homo sapiens, UniProt Q99607 1-663); conditions: protein: recombinant; tags: N-terminal GST; dsDNA, one strand shown
# Procedure, shortened: as §1
# ELK4 = target: T9, ELK4 (Homo sapiens, UniProt P28324-2 1-405); conditions: protein: recombinant; tags: N-terminal GST; dsDNA, one strand shown
# T9 sequence: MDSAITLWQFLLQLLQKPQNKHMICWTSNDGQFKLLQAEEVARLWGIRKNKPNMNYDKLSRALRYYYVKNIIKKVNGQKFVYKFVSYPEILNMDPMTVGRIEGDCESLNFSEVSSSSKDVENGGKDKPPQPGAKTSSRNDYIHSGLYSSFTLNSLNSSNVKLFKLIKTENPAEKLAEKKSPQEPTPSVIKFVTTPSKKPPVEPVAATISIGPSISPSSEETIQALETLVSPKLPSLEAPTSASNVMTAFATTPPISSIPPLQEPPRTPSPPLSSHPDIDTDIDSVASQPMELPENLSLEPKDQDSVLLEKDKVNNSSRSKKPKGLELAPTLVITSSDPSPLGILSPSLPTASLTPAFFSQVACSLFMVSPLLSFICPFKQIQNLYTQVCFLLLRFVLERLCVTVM
# Procedure, shortened: as §1
# ETV2 = target: T10, ETV2 (Homo sapiens, UniProt O00321 1-342); conditions: protein: recombinant; tags: N-terminal GST; dsDNA, one strand shown
# T10 sequence: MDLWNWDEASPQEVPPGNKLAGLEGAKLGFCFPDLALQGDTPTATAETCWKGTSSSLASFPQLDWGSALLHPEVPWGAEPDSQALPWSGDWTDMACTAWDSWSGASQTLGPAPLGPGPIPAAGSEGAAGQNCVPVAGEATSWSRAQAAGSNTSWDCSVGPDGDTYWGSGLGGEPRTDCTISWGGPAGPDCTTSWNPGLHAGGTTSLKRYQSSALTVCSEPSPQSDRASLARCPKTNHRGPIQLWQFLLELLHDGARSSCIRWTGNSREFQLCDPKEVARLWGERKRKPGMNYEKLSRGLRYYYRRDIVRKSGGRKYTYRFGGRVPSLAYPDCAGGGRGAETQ
# Procedure, shortened: as §1
# ELF3 = target: T11, ELF3 (Homo sapiens, UniProt P78545 1-371); conditions: protein: recombinant; tags: N-terminal GST; dsDNA, one strand shown
# T11 sequence: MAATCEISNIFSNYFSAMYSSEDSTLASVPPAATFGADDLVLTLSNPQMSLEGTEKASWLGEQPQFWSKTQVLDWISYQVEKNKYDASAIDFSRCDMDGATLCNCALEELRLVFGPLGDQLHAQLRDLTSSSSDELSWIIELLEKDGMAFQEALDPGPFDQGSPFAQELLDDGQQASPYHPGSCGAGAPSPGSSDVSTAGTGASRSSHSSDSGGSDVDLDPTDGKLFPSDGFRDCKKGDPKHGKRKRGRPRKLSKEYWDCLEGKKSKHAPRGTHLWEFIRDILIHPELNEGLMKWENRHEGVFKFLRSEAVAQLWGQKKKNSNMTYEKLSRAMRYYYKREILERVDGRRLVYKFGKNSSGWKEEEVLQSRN
# Procedure, shortened: as §1
# CRX = CRX (Homo sapiens, UniProt O43186 1-299); conditions: protein: recombinant; tags: N-terminal GST; dsDNA, one strand shown
# Procedure, shortened: as §1
# ETV1 = ETV1 (Homo sapiens, UniProt P50549 1-477); conditions: protein: recombinant; tags: N-terminal GST; dsDNA, one strand shown
# Procedure, shortened: as §1
# Chain of CRX (O43186 whole entry): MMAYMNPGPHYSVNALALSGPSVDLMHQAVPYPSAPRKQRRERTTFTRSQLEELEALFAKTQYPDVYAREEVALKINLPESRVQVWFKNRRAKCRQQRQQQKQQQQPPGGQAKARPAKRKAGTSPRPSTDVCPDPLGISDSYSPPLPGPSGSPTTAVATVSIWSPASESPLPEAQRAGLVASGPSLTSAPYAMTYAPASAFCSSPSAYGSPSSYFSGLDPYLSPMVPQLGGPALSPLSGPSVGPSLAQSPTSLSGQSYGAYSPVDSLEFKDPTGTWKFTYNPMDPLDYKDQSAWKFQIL
# Chain of HSF1 (Q00613 whole entry): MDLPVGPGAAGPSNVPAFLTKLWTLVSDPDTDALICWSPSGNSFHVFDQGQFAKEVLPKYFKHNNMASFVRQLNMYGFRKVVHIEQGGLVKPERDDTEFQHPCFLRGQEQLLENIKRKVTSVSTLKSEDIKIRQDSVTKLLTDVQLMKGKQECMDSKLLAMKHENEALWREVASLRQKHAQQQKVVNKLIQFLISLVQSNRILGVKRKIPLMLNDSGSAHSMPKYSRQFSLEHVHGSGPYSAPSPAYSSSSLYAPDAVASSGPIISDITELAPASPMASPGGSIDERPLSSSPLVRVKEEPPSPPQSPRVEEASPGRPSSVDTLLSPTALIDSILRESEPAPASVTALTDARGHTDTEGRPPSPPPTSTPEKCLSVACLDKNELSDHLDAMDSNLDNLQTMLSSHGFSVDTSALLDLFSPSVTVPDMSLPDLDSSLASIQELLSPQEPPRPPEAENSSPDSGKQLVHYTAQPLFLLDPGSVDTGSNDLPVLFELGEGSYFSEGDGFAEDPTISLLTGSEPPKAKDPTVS
# Chain of ELF1 (P32519 whole entry): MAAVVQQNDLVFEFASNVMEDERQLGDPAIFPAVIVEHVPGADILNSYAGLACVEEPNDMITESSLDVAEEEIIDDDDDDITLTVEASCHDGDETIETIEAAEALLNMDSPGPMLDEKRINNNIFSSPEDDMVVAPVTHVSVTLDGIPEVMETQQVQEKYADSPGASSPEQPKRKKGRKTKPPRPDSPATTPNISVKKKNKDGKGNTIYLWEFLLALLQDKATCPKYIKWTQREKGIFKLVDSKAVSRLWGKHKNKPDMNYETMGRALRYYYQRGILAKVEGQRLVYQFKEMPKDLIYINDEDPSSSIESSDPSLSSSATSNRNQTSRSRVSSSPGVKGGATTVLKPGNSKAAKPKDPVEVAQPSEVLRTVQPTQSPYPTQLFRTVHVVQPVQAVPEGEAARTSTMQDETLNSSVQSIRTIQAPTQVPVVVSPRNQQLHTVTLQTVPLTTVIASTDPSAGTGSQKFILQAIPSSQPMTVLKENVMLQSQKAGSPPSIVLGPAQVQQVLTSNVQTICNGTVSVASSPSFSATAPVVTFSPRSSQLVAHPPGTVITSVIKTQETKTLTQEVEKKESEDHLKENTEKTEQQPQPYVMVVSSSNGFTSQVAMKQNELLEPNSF
# Chain of ELF4 (Q99607 whole entry): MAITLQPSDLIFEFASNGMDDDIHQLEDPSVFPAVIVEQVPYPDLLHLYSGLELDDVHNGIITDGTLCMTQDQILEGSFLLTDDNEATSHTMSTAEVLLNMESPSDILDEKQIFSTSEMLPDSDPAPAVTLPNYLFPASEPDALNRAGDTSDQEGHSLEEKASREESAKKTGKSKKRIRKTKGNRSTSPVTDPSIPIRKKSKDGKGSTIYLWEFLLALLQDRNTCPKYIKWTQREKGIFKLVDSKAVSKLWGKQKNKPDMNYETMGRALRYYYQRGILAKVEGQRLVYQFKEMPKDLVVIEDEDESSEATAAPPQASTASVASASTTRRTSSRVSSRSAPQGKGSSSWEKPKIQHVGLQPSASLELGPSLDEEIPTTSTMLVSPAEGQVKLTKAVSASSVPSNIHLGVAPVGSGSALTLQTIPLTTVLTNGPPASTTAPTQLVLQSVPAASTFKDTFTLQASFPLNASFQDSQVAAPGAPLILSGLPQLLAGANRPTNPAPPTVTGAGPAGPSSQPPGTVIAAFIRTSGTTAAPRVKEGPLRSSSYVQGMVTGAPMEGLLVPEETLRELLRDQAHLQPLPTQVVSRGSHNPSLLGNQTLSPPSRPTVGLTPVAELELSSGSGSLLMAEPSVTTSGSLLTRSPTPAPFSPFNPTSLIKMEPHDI
# Chain of ETV1 (P50549 whole entry): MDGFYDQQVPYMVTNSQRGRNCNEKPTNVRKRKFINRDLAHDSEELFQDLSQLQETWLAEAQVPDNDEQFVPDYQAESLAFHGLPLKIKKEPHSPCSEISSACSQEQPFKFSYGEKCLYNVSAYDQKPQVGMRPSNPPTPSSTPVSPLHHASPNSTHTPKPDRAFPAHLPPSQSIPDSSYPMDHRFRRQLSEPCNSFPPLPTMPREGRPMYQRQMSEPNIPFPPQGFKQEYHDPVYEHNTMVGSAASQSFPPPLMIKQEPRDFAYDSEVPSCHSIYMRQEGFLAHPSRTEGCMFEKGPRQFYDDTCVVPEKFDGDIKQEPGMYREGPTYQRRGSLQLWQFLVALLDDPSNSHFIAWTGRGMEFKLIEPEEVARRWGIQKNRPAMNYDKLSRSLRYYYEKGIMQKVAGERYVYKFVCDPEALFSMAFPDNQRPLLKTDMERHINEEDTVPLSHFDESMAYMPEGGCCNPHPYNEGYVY
# Chain of SPIB (Q01892 whole entry): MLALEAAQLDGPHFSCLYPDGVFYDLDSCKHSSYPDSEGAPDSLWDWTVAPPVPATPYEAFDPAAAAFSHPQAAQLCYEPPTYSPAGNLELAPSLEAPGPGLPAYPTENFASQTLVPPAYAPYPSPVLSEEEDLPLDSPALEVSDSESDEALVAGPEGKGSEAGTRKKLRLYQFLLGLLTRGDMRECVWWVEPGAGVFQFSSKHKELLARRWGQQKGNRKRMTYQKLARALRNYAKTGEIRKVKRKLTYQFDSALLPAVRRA
# Chain of ETV5 (P41161 whole entry): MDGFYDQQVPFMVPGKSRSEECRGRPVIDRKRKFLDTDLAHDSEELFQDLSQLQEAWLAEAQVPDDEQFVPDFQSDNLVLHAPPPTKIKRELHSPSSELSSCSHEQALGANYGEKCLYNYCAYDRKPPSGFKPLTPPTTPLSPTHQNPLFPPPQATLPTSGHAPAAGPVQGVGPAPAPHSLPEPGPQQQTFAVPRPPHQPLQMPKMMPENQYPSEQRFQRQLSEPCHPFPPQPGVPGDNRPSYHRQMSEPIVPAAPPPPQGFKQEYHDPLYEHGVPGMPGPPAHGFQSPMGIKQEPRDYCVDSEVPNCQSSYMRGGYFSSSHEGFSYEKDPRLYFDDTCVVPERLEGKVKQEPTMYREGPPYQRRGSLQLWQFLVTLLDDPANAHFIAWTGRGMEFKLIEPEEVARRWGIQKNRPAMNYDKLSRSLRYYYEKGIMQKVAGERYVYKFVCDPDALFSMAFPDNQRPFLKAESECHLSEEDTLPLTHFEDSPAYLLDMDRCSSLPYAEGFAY
sequence,measurement,setting,value
AAGTAT,binding signal,FLI1,"1.44 fold enrichment (6-mer frequency, TF over GST control)"
same,binding signal,ELK1,"1.4 fold enrichment (6-mer frequency, TF over GST control)"
same,binding signal,GABPA,"1.4 fold enrichment (6-mer frequency, TF over GST control)"
same,binding signal,ERG,"1.42 fold enrichment (6-mer frequency, TF over GST control)"
same,binding signal,ELF1,"1.36 fold enrichment (6-mer frequency, TF over GST control)"
same,binding signal,EHF,"1.43 fold enrichment (6-mer frequency, TF over GST control)"
same,binding signal,SPI1,"1.36 fold enrichment (6-mer frequency, TF over GST control)"
same,binding signal,SPIB,"1.48 fold enrichment (6-mer frequency, TF over GST control)"
same,binding signal,ELK3,"1.46 fold enrichment (6-mer frequency, TF over GST control)"
same,binding signal,FEV,"1.34 fold enrichment (6-mer frequency, TF over GST control)"
same,binding signal,ETV5,"1.38 fold enrichment (6-mer frequency, TF over GST control)"
same,binding signal,HSF1,"1.38 fold enrichment (6-mer frequency, TF over GST control)"
same,binding signal,SPIC,"1.49 fold enrichment (6-mer frequency, TF over GST control)"
same,binding signal,ELF4,"1.4 fold enrichment (6-mer frequency, TF over GST control)"
same,binding signal,ELK4,"1.31 fold enrichment (6-mer frequency, TF over GST control)"
same,binding signal,ETV2,"1.42 fold enrichment (6-mer frequency, TF over GST control)"
same,binding signal,ELF3,"1.35 fold enrichment (6-mer frequency, TF over GST control)"
same,binding signal,CRX,"1.57 fold enrichment (6-mer frequency, TF over GST control)"
same,binding signal,ETV1,"1.44 fold enrichment (6-mer frequency, TF over GST control)"
